Compounds with a hit are over-represented: about 2.4% of the library has one in this group of screens.
AmpC nodet inh – inhibitors of E. coli AmpC beta-lactamase without detergent; P00811; AID 585; 71,000 tested, 1.8% active; Potency, µM (highest dose often 28.7 µM); AmpC nitrocefin hydrolysis, absorbance 480 nm, no detergent
Target sequence (P00811 whole entry, looked up): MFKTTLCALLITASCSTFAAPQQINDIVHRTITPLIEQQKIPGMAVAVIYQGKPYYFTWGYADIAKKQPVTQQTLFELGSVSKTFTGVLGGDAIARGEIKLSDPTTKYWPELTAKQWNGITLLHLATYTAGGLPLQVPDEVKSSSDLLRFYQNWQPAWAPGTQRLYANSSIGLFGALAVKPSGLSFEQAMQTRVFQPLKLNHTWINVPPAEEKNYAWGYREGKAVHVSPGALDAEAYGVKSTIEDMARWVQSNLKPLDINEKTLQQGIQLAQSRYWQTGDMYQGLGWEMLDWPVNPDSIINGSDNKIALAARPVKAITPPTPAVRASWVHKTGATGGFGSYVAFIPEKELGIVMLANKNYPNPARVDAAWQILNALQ
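Enzyme, pH 7.0 phosphate. Compound titrations were pre-incubated with AmpC for 15 min at room temperature before nitrocefin (stock 800 uM) addition; product formation was recorded at 480 nm every 20 s for 4 min.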
Prx2 Sm inh – inhibitors of Schistosoma mansoni peroxiredoxin 2; 65,000 tested, 0.07% active; S. mansoni Prx2 activity coupled to TGR/GSH (TGR is thioredoxin glutathione reductase), NADPH fluorescence loss, qHTS; AID 448; Potency, µM
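Prx2 activity was followed as the loss of NADPH fluorescence (ex 365/em 450 nm), read every 30 sec for 8 min after H2O2 start. The enzyme mix (50 nM Prx2, 25 nM TGR, GSH, NADPH; pH 7.4 phosphate buffer) was incubated with compound for 15 min at room temperature first.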
Anthrax LT inh – blocks cellular internalization of anthrax lethal toxin | Cells, anthrax lethal toxin internalization, FRET ratio (460/530) | Potency, µM (titrated, usually from 40 µM), usual class: inhibitors | 70,000 tested, 0.67% active | AID 912; note: nearly all actives have a fitted effect of over 50% in size
AmpC inh det – blocks E. coli AmpC beta-lactamase in presence of detergent. Potency, µM (highest dose often 28.7 µM). AID 584. purified AmpC, nitrocefin hydrolysis with detergent. 71,000 tested, 0.09% active; active = well fitted curve in the direction sought with a large enough effect; inconclusive = small, poorly fitted or top-dose-only effect
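E. coli AmpC (5.3 nM) in 20 mM phosphate pH 7.0 with 0.01% Triton X-100, preincubated 15 min RT with compound; nitrocefin (2 uL of 800 uM stock) hydrolysis followed by 480 nm absorbance every 20 s over 4 min.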
Numbers stand for hits; i = inactive; ? = inconclusive; nt = no result given; [ ] = dose if it differs, or a comment. Unless noted, calls come from the whole dose curve.

SMILES	AmpC nodet inh	Prx2 Sm inh	Anthrax LT inh	AmpC inh det
CCCCCCCCCCCCCCCCOC[C@@H](COCC(F)(F)F)OP(=O)(O)OCO	i	i	?	i
CCOC(=O)C1CCCN(c2c(NCC3CCCN3CC)c(=O)c2=O)C1 (configuration not stated)	4µM[single pt active]	i	i	i
CCCCn1c2c(c3ccccc31)CCc1nonc1-2	4µM[single pt active]	i	?	i
COC(=O)[C@@]1(Cc2ccc(F)cc2)[C@H]2c3cc(C(=O)N(C)C)n(Cc4ccc(O)c(OC)c4)c3C[C@H]2CN1C(=O)c1ccccc1	i	i	i	i
O=C(NCCC1=CCCCC1)C1CCN(S(=O)(=O)c2cccc3nonc23)CC1	20µM[single pt active]	i	i	i
O=C1CCC(=O)N1c1cccc(-c2nc3ccccc3o2)c1	3.98µM[single pt active]	i	i	i
CCOC(=O)N1CCC(NC(=O)Cn2nc(-c3ccccc3)ccc2=O)CC1	i	i	?	i
Clc1ccc(-c2noc(CN3CCCCC3)n2)cc1	i[5.75 µM]	i	i[8 µM]	i[5.75 µM]
Cc1ccc(-c2nc(CS(=O)CC(=O)NCCCN3CC(C)CC(C)C3)c(C)o2)cc1 (configuration not stated)	4µM[single pt active]	i	i	i
O=C(Nc1nc(-c2ccccc2)cs1)c1cccs1	i	nt	10µM	i
Cn1c(=O)c(=O)n(C)c2cc(S(=O)(=O)CCC(=O)N3CCOCC3)ccc21	4µM[single pt active]	i	i	i
COC(=O)[C@@]1(Cc2ccc(F)cc2)[C@H]2c3cc(C(=O)N(C)C)n(Cc4ccc(C)o4)c3C[C@H]2CN1C(=O)c1ccccc1	i	i	?	i
Cc1ccc(-n2ncc3c(=O)[nH]c(SCC(=O)N4CCN(c5ccccc5)CC4)nc32)cc1	13µM[single pt active]	i	i	i
Cc1ccc2[nH]c(=O)c(CN(CCc3ccccc3)C(c3nnnn3Cc3ccco3)C(C)C)cc2c1 (configuration not stated)	5.01µM	i	?	i
OB(O)c1cc2ccccc2o1	nt	nt	i	nt
CC(C)C[C@@H](CC(=O)N[C@@H](CCC(=O)O)CC(=O)O)NC(=O)[C@@H]1CCCC[C@H]1NC(=O)C[C@@H](NC(=O)C[C@H](Cc1ccccc1)NC(=O)[C@@H]1CCCC[C@H]1N)C(C)C	i	i	i	i
N#Cc1nc(-c2cccc3ccccc23)oc1NCCN1CCOCC1	i	i	?	i
N#Cc1cccc(-c2nc(NCc3cccs3)c3ccccc3n2)c1	i	i	?	i
CCN1CCN(c2cc(C)c3cc(NC(=O)c4ccc5c(c4)OCO5)ccc3n2)CC1	i	i	10µM	i
COc1ccc(Cl)cc1-c1nc(-c2ccc(Br)o2)no1	3.2µM[single pt active]	i	i	i
Cn1c(=O)c(-c2ccc(F)cc2)nc2cnc(N3CCOCC3)nc21	i	i	?	i
Nc1ncnc2c1ncn2[C@@H]1CCCO1	i	i	i	i
COc1cccc(-c2cnc(NCc3cc(Cl)ccc3O)n2C)c1	13µM	i	?	i
Cc1ccc(-n2c(=O)c3sccc3n(CC(=O)NCc3ccco3)c2=O)cc1	i	i	i	i
Cc1ccc(S(=O)(=O)N2CCN(C(=O)CSc3nc4ccccc4c(=O)[nH]3)CC2)cc1	i	i	i	i
SMILES	AmpC nodet inh	Prx2 Sm inh	Anthrax LT inh	AmpC inh det
O=c1c2[nH]c3ccc(F)cc3c2ncn1CCN1CCN(Cc2ccccc2)CC1	3.2µM[single pt active]	i	i	i
O=C(NCCN1CCN(c2ccccc2)CC1)C1CCCN(S(=O)(=O)c2cnc[nH]2)C1 (configuration not stated)	2.5µM[single pt active]	i	i	i
Cc1cc(NC(=O)C2CCCN(S(=O)(=O)c3c(C)noc3C)C2)n[nH]1 (configuration not stated)	4µM[single pt active]	i	?	i
O=C(Nc1nc(-c2ccc(S(=O)(=O)N3CCCC3)cc2)cs1)c1ccco1	i	i	nt	i
O=C1c2cccnc2C(=O)N1c1cccc(-c2nc3ccccc3o2)c1	i	i	i	i
CCCCNC(=O)Cn1c(=O)n(C)c2ccccc21	3.98µM[single pt active]	i	i	i
C=C(C)OC(C)=O	i	nt	i	i
CCCc1cc2c(n1CCc1ccc(Cl)cc1)C(C)C1CN(C(=O)c3ccccc3)C(C)(C(=O)OC)C21 (configuration not stated)	i	i	i	i
CCCN1C(=O)c2cc(C(=O)NCc3cccs3)ccc2C1O (configuration not stated)	4µM[single pt active]	i	i	i
Cc1cc(NC(=O)Cn2c(=O)n(Cc3ccccc3)c(=O)c3ccccc32)no1	10µM	i	i	i
CN(C)c1ncc2nc(-c3cccs3)c(=O)n(C)c2n1	i	i	?	i
CCC(C)NC(=O)CS(=O)Cc1nc(-c2cccc(OC)c2)oc1C (configuration not stated)	3.98µM[single pt active]	i	i	i

Source: PubChem
